Measured values published in the supplement of paper PMC11732987, “Enantioselective OTUD7B fragment discovery through chemoproteomics screening and high-throughput optimisation” (Communications Chemistry, 2025).

Legend:
Experiment in all cases: log2 ratio of Biotin-Ahx-Ub-VS probe labelling (fragment/DMSO); higher = less target engagement (more negative = stronger competition), active = hit call of the paper (q ≤ 0.05, log2 ratio ≤ -1)
Conditions in all cases: compound concentration: 200 uM; treatment time: 3 h
ALG13 = molecular target: T1, ALG13 (UniProt Q9NP73)
T1 sequence (whole entry): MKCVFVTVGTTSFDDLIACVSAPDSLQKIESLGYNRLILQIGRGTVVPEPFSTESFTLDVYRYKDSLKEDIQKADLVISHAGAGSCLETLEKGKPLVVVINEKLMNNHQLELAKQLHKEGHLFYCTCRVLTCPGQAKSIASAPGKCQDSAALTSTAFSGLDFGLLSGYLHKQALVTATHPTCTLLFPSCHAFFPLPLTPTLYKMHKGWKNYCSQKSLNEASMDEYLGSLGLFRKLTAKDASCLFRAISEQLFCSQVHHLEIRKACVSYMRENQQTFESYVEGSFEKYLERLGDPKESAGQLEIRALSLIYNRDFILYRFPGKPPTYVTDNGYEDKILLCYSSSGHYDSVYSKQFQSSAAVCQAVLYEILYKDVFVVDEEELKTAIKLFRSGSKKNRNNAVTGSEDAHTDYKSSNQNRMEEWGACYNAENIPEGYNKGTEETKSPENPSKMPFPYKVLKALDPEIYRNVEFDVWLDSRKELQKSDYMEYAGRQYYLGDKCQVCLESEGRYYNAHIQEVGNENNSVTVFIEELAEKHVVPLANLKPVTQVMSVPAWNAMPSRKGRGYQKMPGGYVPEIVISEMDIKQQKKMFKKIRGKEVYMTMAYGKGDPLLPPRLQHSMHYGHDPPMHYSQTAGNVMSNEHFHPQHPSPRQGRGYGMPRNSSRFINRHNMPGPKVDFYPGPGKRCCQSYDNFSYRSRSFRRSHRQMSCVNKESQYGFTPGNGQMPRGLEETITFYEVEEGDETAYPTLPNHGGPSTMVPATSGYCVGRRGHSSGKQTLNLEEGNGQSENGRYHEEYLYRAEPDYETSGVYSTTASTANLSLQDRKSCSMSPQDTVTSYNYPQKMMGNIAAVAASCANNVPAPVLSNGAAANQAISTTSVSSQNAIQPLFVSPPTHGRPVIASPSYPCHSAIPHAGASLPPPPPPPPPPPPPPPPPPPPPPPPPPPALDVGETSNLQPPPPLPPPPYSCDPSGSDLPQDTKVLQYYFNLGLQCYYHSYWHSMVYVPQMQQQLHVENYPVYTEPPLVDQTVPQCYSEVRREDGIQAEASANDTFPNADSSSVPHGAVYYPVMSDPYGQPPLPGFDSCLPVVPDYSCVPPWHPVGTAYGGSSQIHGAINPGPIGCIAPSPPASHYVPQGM
Method in brief: (§1)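 Average log2 ratios of fragment over vehicle were obtained by unpaired t-test from global-median-normalised Spectronaut label-free quantities. Proteins with ≥2 unique peptides were included. HEK293T lysate (495 µg per sample) was treated in triplicate with fragment at 200 µM or vehicle for 3 h, then with Biotin-Ahx-Ub-VS at 0.5 µM final for 1 h, and labelled DUBs were NeutrAvidin-enriched and run by diaPASEF LC-MS/MS.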

ATXN3 = ATXN3 (UniProt P54252)
Method in brief: as §1

BAP1 = molecular target: T2, BAP1 (UniProt Q92560)
T2 sequence (whole entry): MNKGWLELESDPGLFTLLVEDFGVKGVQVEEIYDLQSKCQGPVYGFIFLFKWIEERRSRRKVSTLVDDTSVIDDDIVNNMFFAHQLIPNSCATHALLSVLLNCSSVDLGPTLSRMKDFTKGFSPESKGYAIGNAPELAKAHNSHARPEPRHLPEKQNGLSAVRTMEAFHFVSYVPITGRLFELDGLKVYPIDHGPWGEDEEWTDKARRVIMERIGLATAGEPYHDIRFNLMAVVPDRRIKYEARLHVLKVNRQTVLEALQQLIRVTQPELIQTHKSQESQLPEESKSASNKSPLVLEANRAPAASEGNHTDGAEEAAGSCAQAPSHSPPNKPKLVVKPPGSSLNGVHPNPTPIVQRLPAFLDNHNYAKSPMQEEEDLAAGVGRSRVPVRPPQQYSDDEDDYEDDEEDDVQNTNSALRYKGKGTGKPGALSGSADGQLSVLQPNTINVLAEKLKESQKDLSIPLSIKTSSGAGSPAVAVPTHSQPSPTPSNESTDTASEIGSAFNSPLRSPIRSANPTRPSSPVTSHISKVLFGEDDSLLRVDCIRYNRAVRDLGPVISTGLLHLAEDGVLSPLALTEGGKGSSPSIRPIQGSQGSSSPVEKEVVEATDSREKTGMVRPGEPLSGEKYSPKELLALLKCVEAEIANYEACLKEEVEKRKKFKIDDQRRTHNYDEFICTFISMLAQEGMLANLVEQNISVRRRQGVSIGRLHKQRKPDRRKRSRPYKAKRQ
Method in brief: as §1

EIF3F = EIF3F (UniProt O00303)
Method in brief: as §1

EIF3H = EIF3H (UniProt O15372)
Method in brief: as §1

FAM105A = molecular target: T3, FAM105A (UniProt Q9NUU6)
T3 sequence (whole entry): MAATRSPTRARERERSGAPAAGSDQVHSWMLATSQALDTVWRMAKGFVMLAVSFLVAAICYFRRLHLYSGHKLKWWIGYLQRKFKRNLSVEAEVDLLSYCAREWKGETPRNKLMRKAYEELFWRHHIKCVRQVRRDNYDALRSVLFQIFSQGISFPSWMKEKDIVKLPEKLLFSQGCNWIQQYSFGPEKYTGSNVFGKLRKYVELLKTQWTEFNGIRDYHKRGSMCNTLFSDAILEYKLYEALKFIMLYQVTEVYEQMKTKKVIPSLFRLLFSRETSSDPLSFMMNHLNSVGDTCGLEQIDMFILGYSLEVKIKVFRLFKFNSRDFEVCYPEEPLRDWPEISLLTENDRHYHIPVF
Method in brief: as §1

OTUB1 = OTUB1 (UniProt Q96FW1)
Method in brief: as §1

OTUD4 = molecular target: T4, OTUD4 (UniProt Q01804)
T4 sequence (whole entry): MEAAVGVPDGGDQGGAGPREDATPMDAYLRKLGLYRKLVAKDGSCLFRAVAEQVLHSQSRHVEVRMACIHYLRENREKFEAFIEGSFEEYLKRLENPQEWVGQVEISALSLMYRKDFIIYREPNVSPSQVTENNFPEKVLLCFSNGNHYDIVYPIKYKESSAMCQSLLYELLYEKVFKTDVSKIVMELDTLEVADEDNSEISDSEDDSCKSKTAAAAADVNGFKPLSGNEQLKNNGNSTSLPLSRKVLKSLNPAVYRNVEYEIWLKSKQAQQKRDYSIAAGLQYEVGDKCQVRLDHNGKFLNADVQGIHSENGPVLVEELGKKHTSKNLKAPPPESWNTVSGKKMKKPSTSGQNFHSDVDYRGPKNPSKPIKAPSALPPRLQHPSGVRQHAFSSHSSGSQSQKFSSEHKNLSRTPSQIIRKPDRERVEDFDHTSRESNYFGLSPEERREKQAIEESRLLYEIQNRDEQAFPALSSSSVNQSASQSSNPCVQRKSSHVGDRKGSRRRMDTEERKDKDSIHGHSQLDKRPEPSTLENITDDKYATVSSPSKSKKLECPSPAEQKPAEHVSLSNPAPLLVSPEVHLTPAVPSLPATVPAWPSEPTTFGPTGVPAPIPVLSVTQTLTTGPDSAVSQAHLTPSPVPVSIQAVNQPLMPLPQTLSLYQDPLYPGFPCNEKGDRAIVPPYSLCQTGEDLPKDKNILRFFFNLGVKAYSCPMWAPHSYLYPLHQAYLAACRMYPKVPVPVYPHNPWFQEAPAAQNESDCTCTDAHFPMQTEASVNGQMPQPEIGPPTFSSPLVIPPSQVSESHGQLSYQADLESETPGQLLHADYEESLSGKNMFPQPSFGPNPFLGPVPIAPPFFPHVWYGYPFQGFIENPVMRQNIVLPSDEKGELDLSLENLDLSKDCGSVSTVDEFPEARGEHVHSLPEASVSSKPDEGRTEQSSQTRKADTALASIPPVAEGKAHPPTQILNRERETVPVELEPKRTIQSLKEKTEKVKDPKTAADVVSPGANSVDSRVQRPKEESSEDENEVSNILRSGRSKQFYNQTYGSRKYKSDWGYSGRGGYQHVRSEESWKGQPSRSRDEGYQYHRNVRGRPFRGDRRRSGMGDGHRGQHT
Method in brief: as §1

OTUD5 = molecular target: T5, OTUD5 (UniProt Q96G74)
T5 sequence (whole entry): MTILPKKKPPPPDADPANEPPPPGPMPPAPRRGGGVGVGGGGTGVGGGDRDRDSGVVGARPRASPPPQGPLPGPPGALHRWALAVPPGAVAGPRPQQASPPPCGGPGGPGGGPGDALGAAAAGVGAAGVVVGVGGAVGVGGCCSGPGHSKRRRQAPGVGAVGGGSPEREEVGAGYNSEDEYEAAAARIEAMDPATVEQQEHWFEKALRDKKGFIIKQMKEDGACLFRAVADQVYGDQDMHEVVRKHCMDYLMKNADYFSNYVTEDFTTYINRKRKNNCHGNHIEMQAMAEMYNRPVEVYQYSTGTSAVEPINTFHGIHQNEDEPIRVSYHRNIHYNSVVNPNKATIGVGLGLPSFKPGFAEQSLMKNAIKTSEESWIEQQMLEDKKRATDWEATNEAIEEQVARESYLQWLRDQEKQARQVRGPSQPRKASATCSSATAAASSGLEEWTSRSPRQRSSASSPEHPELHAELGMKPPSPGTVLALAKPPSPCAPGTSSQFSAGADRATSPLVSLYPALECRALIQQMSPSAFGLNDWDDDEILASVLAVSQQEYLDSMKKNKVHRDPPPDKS
Method in brief: as §1

Measured: log2 ratio of Biotin-Ahx-Ub-VS probe labelling

Chain of EIF3F (O00303 whole entry): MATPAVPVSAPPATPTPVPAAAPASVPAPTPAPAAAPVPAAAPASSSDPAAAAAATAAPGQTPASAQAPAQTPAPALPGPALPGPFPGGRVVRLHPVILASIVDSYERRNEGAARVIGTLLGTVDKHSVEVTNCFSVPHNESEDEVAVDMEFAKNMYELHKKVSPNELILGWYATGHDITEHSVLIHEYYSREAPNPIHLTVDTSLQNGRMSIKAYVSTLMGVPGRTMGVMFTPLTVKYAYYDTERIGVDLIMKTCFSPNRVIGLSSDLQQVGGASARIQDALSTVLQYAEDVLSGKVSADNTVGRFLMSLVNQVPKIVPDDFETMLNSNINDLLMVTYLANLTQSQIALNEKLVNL
Chain of OTUB1 (Q96FW1 whole entry): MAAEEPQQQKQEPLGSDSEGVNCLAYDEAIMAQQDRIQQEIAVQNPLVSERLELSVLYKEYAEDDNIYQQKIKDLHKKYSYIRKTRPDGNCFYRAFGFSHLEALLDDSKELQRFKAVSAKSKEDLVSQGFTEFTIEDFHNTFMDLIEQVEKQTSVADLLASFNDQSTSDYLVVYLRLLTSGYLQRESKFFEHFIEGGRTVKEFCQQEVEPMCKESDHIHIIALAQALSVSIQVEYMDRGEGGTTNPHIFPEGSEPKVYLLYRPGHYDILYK
Chain of EIF3H (O15372 whole entry): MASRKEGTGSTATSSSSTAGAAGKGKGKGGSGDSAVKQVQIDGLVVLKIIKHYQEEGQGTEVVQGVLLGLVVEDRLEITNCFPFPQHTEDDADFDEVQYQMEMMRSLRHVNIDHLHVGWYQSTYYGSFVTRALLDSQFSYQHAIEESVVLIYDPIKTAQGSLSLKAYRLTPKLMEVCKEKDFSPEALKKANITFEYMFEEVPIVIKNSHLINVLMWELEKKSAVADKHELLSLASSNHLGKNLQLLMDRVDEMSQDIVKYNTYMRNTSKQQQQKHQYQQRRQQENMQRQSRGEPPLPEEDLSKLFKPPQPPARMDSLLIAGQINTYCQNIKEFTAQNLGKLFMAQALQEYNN
Chain of ATXN3 (P54252 whole entry): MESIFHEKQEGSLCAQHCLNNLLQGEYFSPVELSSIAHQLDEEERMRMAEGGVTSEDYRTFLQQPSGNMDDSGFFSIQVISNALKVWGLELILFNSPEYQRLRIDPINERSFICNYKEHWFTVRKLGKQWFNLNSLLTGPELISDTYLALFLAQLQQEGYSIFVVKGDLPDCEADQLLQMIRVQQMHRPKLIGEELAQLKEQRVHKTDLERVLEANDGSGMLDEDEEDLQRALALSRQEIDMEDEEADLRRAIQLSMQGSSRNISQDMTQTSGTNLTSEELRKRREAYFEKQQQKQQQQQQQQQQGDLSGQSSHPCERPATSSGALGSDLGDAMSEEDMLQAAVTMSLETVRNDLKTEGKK

Cl.O=C(CCl)N1CCn2cncc2C1
inactive: ALG13 0.285 | ATXN3 -0.224 | BAP1 -0.163 | EIF3F -0.0339 | EIF3H 0.0971 | FAM105A -0.433 | OTUB1 -0.000993 | OTUD4 0.0549 | OTUD5 -0.214
